Holding throughout (format): functional
In test [1] the target is Solute carrier family 2, facilitated glucose transporter member 1 (Homo sapiens) (UniProt P11166). The test can be described thus: ST_JUDE_LEISH: Cytotoxicity at 2uM final concentration against transgenic Leishmania Mexicana promastigotes LmGLUT1 that are glucose transport deficient and complemented with the human glucose transporter GLUT1. Activity is measured by DNA content using SYBR green in vitro.

Test [2] deals with Hexose transporter 1 (Plasmodium falciparum) (UniProt O97467). The test can be described thus: ST_JUDE_LEISH: Cytotoxicity at 2uM final concentration against transgenic Leishmania Mexicana promastigotes LmPfHT that are glucose transport deficient and complemented with the Plasmodium falciparum hexose transporter. Activity is measured by DNA content using SYBR green in vitro.
For test [3], the target named is Glucose transporter (Leishmania mexicana) (UniProt O61059). The test can be described thus: ST_JUDE_LEISH: Cytotoxicity at 2uM final concentration against transgenic Leishmania Mexicana promastigotes LmGT2 that are glucose transport deficient and complemented with the L. Mexicana glucose transporter 2. Activity is measured by DNA content using SYBR green in vitro.

The structures appear in SMILES notation.

As usually defined, the inhibition is the change of the read-out against control, counted positive when it falls.

Solute carrier family 2, facilitated glucose transporter member 1 (Homo sapiens), sequence (P11166 whole entry): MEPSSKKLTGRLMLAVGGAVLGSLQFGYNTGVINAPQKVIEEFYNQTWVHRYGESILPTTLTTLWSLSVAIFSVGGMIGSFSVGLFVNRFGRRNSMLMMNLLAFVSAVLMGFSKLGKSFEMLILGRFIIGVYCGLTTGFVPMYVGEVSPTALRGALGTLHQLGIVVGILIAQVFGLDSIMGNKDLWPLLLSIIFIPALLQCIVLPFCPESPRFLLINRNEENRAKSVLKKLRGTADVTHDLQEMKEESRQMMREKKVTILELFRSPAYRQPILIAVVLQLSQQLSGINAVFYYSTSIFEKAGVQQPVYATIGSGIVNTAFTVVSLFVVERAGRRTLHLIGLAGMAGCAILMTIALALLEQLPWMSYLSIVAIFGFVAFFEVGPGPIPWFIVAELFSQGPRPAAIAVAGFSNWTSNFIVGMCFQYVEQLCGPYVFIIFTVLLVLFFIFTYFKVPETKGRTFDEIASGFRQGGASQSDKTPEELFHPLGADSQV

`O=C1CCCC1Sc1nc2ccccc2c(=O)n1-c1ccc(Cl)c(Cl)c1` (configuration not stated): the inhibition in test [1] is 2.33%; in test [2], 1.97%; in test [3] it was -1.42%.
The matching figures for `CCCCCn1c(Sc2ccc(C#N)c([N+](=O)[O-])c2)nnc1-c1ccc(OC)cc1`: 9.26%, 6% and 4.8%.
For `O=C(Cc1c[nH]cn1)Nc1cccc(-c2cccc(-c3nc4ccccc4[nH]3)c2)c1`, in that order: 9.66%, 12.8% and 7.58%.
For `Cc1noc(C)c1-c1cccc(CNCc2ccc(-c3ccc(-c4nc5ccccc5[nH]4)s3)cc2)c1`, in that order: 1.82%, 1.38% and -0.04%.
`CCCCSc1ccc2nc(-c3c[nH]c4ccc(C#N)cc34)cn2c1`: the inhibition in test [1] is -0.49%; in test [2], 3.17%; in test [3] it was 3.81%.
Consider `CCC1(C)CC(CCNCc2ccccc2O)(c2ccccc2OC)CCO1` (configuration not stated), for which the inhibition in test [1] was 0.62%; in test [2], -0.31%; in test [3], 0.88%.
The matching figures for `N#Cc1ccc2c(c1)CN(C1CCC(NC(=O)/C=C/c3cc(C(F)(F)F)cc(C(F)(F)F)c3)CC1)CCC2` (configuration not stated): 1.63%, 1.36% and 0.57%.
As for `Cc1nc(NC(=N)N)nc2cc3c(cc12)CCC3`, the inhibition in test [1] was 0.91%; in test [2], 0.44%; in test [3], 0.48%.
The matching figures for `c1cncc(Oc2ccc(Nc3ccnc4cc(-c5cccc(CNCCN6CCOCC6)c5)ccc34)cc2)c1`: 0.19%, -1.57% and 1.1%.
For `COc1ccc(-c2cnc(N)c(-c3nc4cc(Br)ccc4[nH]3)c2)cc1`, in that order: 9.38%, 11.3% and 6.12%.
The matching figures for `COc1ccc(NC(=O)Nc2ccc(-c3cccc(-c4nc5cccc(C)c5[nH]4)c3)cc2)cc1`: -1.37%, -1.2% and -0.2%.
As for `CCNc1cc(C(=O)N[C@@H](Cc2ccccc2)[C@H](O)CNC2CCC(C)(C)CC2)cc(N2CCCCS2(=O)=O)c1`, the inhibition in test [1] came to 3.16%; in test [2] it was 1.73%; in test [3] it was 1.22%.
The matching figures for `Fc1cccc(COc2ccc(Nc3ncnc4sc(C#CCNC5CCCC5)cc34)cc2Cl)c1`: 2.71%, 2.09% and 2.47%.
For the compound `O=C(/C=C/c1ccc(Cl)c(Cl)c1)NCCCCCN1CCC(CCCNC(=O)Nc2ccc(C(F)(F)F)cc2)CC1`, the inhibition in test [1] is -1.43%; in test [2], -2.93%; in test [3], -1.92%.

Source of the values: ChEMBL document CHEMBL3433997, “St. Jude Leishmania screening dataset” (2016).
